# A selection: hits, their analogues and other compounds. The true share with any hit is near 19%.
# IL1B secr inh: qHTS for Inhibitors of Inflammasome Signaling: IL-1-beta AlphaLISA Primary Screen; AID 743279, 2014; activity change, % at 57.5 µM; THP-1 LPS/ATP IL-1B secretion, AlphaLISA, 16 h; active compounds read low; actives 4.7% (n = 360,000); in the data active means activity change below about -50%; inconclusive means mostly about -30% to -49%
#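 Secreted IL-1B measured by AlphaLISA bead assay after 16 h compound exposure of THP-1 cells; compounds (final up to 57.5 uM) added 1 h before LPS (250 ng/mL) and ATP (1.25 mM) stimulation; lower signal means less secretion.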
# HT1080NT lethal: qHTS for induction of synthetic lethality in tumor cells producing 2HG: qHTS for the HT-1080-NT fibrosarcoma cell line; actives 1.6% (n = 360,000); AID 686970, 2013; HT-1080-NT fibrosarcoma viability, CellTiter-Glo ATP luminescence, 48 h; Potency, µM (series often up to 46.1 µM), for inactives: at the top dose activity, negative = less viability, most hits filed as cytotoxic;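 further: NT is the 2HG producing partner of a matched IDH1 knockdown line; potency means the concentration at half of the fitted maximal effect; 0% = DMSO-treated cells and -100% = media-only wells without cells; nearly all actives have a fitted effect of over 55% in size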
#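 Fibrosarcoma NT cells, 750 per well in 5% FBS RPMI, were exposed to compound for 48 hours. Viability: CellTiter-Glo luminescence.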
# TDP1 cell CPT: qHTS for Inhibitors of human tyrosyl-DNA phosphodiesterase 1 (TDP1): qHTS in cells in presence of CPT. chicken DT40 Tdp1-/-;hTDP1 cells + 20 nM CPT, ATP luminescence, 48 h. Potency, µM (series often up to 46.2 µM), without a hit: at the highest dose activity change, negative = growth inhibition, most hits filed as inhibitors. actives 12% (n = 420,000). AID 686979, 2013; further: potency means the concentration at half of the fitted maximal effect; nearly all actives have a fitted effect of over 55% in size
#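 Chicken DT40 Tdp1-/- cells stably complemented with human TDP1 were seeded at 400 cells/well in medium containing 20 nM camptothecin, exposed to pin-transferred compounds, and grown at 37 °C for at least 48 hr. Viability was read as ATP luminescence.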
# HT1080 IDH1KD tx: qHTS for induction of synthetic lethality in tumor cells producing 2HG: qHTS for the HT-1080-IDH1KD cell line; HT-1080 IDH1 knockdown viability, ATP luminescence, 48 h; Potency, µM (top dose mostly 46.1 µM), for the others: at the highest dose activity, negative = toxicity, actives largely listed as cytotoxic; actives 2% (n = 360,000);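 further: potency means the concentration at half of the fitted maximal effect; 0% = DMSO wells and -100% = cell-free medium wells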
#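 Knockdown cells (IDH1KD HT-1080) received compounds 2 h after plating at 750 cells/well and were kept 48 h at 37 °C in 5% FBS RPMI. A CellTiter-Glo luminescence read gave % activity for curve fitting.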
# TDP1 cell noCPT: qHTS for Inhibitors of human tyrosyl-DNA phosphodiesterase 1 (TDP1): qHTS in cells in absence of CPT. DT40 Tdp1-/- hTDP1 cells, no CPT, ATP luminescence, 48 h. Potency, µM (series often up to 46.2 µM), for the others: at the top dose activity change, negative = growth inhibition, usual class: inhibitors. actives 15% (n = 420,000). AID 686978, 2013; further: potency means the concentration at half of the fitted maximal effect; nearly all actives have a fitted effect of over 55% in size
#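 Stably hTDP1-transfected Tdp1-null chicken DT40 cells were treated with library compounds minus camptothecin and grown for at least 48 hr at 37 °C, after which cellular ATP was quantified by luminescence.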
# ELG1 DNA repair: qHTS screen for small molecules that inhibit ELG1-dependent DNA repair in human embryonic kidney (HEK293T) cells expressing luciferase-tagged ELG1. Potency, µM (series often up to 46.1 µM), for inactives: at the highest dose activity change, negative = inhibition, hits mostly inhibitors. HEK293T ELG1-luciferase reporter, luminescence, 16 h; DNA damage induced by 5-fluorouridine. actives 2.3% (n = 330,000); further: potency means the concentration at half of the fitted maximal effect; nearly all actives have a fitted effect of over 55% in size
#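 Reporter activity after DNA damage by 5-fluorouridine is monitored. Compound-treated cells incubate 16 hr at 37 °C, then ONE-Glo is added for 30 min before luminescence reading.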
# An asterisk follows results filed as active; i = inactive; u = inconclusive; x = no result given; [ ] = another dose, or the depositor's remark. Unless noted, the call rests on the fitted dose curve; in most records, active means well fitted curve in the direction sought with a large enough effect; inconclusive means small, poorly fitted or top-dose-only effect, or another doubt; inactive means no such curve, though single readings can be large; an effect the other way counts as inactive or inconclusive. Unless noted, on the % scale 0 is the no-effect control and ±100 the full control effect.
SMILES,IL1B secr inh,HT1080NT lethal,TDP1 cell CPT,HT1080 IDH1KD tx,TDP1 cell noCPT,ELG1 DNA repair
C/C(=C\C(=O)c1ccc(C)cc1)Nc1cccc(O)c1,-2.3,-19.3%,18.4µM*,-25.0%,u,u
CC(=O)Nc1ccc(/C=C/c2ccnc3ccccc23)cc1[N+](=O)[O-],x,x,1.41µM*,x,u,x
COc1ccc(-c2cc3nc(C)c(C)c(N4CCN(C(=O)c5ccoc5)CC4)n3n2)cc1,1.7,-9.5%,u,-5.5%,18.4µM*,x
CCCOc1ccc(/C=C/c2[nH]c(=O)[nH]c(=O)c2[N+](=O)[O-])cc1OCC,-5.4,7.1%,27.0%,-0.8%,4.0%,-24.7%
Cc1c(CN2CCCC(C(=O)Nc3cccc(-n4cccn4)c3)C2)cnn1C (configuration not stated),0.9,-1.6%,-10.6%,3.2%,-6.5%,9.5%
COc1ccccc1-c1nc(S(=O)(=O)c2ccc(Cl)cc2)c(N2CCCCCC2)o1,x,x,16.4µM*,x,16.4µM*,x
COc1ccc(Cl)cc1NC(=O)Cn1c(=O)n(Cc2cccs2)c(=O)c2cccnc21,x,x,u,x,18.4µM*,x
O=C(COc1coc(CN2CCN(c3ccc(F)cc3)CC2)cc1=O)NC1CCCCC1,0.0,-0.6%,u,-11.1%,7.31µM*,x
C/C(=N\NC(=O)c1cc(-c2cccnc2)nc2ccccc12)c1ccccc1O,63.1,-11.5%,4.61µM*,9.2µM*,3.66µM*,u
COc1ccc(S(=O)(=O)N2CCOCC2)cc1NC(=O)CSc1ccc(F)cc1,9.3,15.8%,-25.4%,0.4%,u,u
Cc1cc(Br)cc(C)c1OCCCCN(C)C,-20.9,u,29.1µM*,u,u,15.6%
Cc1cc(C)nc(SCCCNCc2ccc(Br)cc2)n1,-3.7,u,u,-28.3%,20.6µM*,u
O=C1c2ccccc2C(=O)C1Cc1cccc2ccccc12,14.7,u,14.1µM*,3.6%,-26.6%,-5.1%
CCn1cc2nc(SCC(=O)Nc3ccccc3F)n(Cc3ccccc3)c(=O)c2n1,-17.8,3.4%,u,-4.5%,u,-8.0%
O=C(CSCC(=O)NN=Cc1ccccc1)NN=Cc1ccccc1,-0.8,-3.0%,-11.8%,2.0%,-26.7%,x
C=Cc1ccc(Cn2nc(-c3ccccc3)ccc2=O)cc1,28.8,-12.3%,u,-17.8%,-12.1%,-31.9%
Cc1nc(N2CCN(C(c3ccccc3)c3ccccc3)CC2)nc2c1C(=O)CCC2,x,x,x,x,x,0.0%
Cc1cc(C)c2cc(CN(Cc3ccco3)C(=O)NCc3ccccc3)c(=O)[nH]c2c1,-58.2*,-17.5%,9.3%,-19.4%,-9.8%,8.2µM*
CCOC(=O)[C@@H]1[C@H]2COc3ccc(Br)cc3[C@@H]2N2C(=O)N(c3ccc(F)cc3)C(=O)[C@@]12C,11.9,-6.9%,u,2.6%,u,-0.8%
O=C(c1ccncc1)N1CCN(c2cccc(C(F)(F)F)c2)CC1,-1.8,-4.7%,u,-6.4%,u,-4.2%
Cc1ccc(-c2nnn3c2nc(NC2CCC(C)CC2)c2ccccc23)cc1 (configuration not stated),x,x,-12.0%,x,u,x
COc1cc2c(cc1OC)C(c1ccc(-c3ccc(Cl)cc3Cl)o1)=NCC2,u,u,1.16µM*,23.1µM*,0.92µM*,u
Cc1cccc(C)c1NC(=O)CN1C(=O)C2CC=CCC2C1=O (configuration not stated),-3.3,-0.1%,-12.0%,1.0%,u,8.3%
N=C1/C(=C\c2ccc(Br)o2)C(=O)N=C2SC(CC(=O)N3CCCCC3)=NN12,-9.9,4.7%,6.51µM*,1.8%,7.31µM*,8.4%
COc1cc(CN2CCC(Cc3ccccc3)CC2)c([N+](=O)[O-])cc1OC,-6.5,-13.0%,20.6µM*,-22.0%,u,u
SMILES,IL1B secr inh,HT1080NT lethal,TDP1 cell CPT,HT1080 IDH1KD tx,TDP1 cell noCPT,ELG1 DNA repair
COC(=O)c1c(NC(=O)CN(C)CC(=O)Nc2ccc(C)cc2)sc2c1CCC(C)C2 (configuration not stated),3.7,6.0%,u,8.7%,u,u
COc1ccccc1N(C(=O)c1snc(C(N)=O)c1N)C(C(=O)NCc1ccccc1)c1ccc(C)o1 (configuration not stated),-72.9*,-8.6%,u,-12.4%,u,-1.8%
Cc1ccc(Nc2c(-c3ccco3)nc3ccc(C)cn23)cc1,x,x,-17.2%,x,-22.5%,x
CCc1ccccc1NC(=O)CN(C1CCCCC1)S(C)(=O)=O,-1.2,-0.2%,11.8%,-0.1%,-3.6%,-3.5%
Cc1nonc1C(=O)N/N=C/c1ccc([N+](=O)[O-])o1,-1.3,-30.0%,5.8µM*,u,18.4µM*,-1.3%
COCCNC(=O)c1c(NC(=O)c2cc(=O)c3cc(C)cc(C)c3o2)sc2c1CCCC2,x,x,5.7%,x,0.8%,x
Cc1ccccc1N(C(=O)c1snc(C(N)=O)c1N)C(C(=O)NC1CCCCC1)c1ccc(O)cc1 (configuration not stated),-0.4,u,u,9.2µM*,u,u
Cc1cc(-c2ccnc(-n3ncc(C(=O)NCC(C)(C)N4CCOCC4)c3C)n2)c(C)s1,x,x,3.6%[9.04 µM],x,-8.8%,x
COc1ccc(/C=N/NC(=O)c2ccc3nc[nH]c3c2)c(OC)c1,-3.7,0.4%,4.61µM*,-21.1%,u,6.5%
COC(=O)c1ccc(C(=O)NC2CCCc3c2cnn3-c2cc(F)cc(F)c2)nc1 (configuration not stated),i,u,2.91µM*,16.4µM*,2.06µM*,20.6µM*
